# Measurements from PubChem BioAssay (EPA / NIEHS).
# Several values for one entry are separate records, joined by “and”; a condition that tells them apart may be missing. Equal entries are not always repeated. Some structures have more than one record in an assay (separate samples or runs), and their calls can disagree. Activity calls are given as the source filed them. Rule for the calls: active = hit-call score of the fitted dose curve at least 0.9, where 1 is the maximum; inactive = score below 0.9.
# Assay: ATG_PPRE_CIS: Attagene CIS-FACTORIAL HepG2 Assay for human Peroxisome Proliferator-activated Response Element (PPRE) (AID 2282958)
# Conditions: HepG2 PPRE cis-element reporter, Attagene transcription factor profiling; actives raise or lower the signal
# Method: ATG_CIS is a cell-based, multiplexed-readout assay that uses HepG2, a human liver cell line, with measurements taken at 24 hours after chemical dosing in a 24-well plate.ATG_PPRE_CIS is one of 52 assay component(s) measured or calculated from the ATG_CIS assay. It is designed to make measurements of mRNA induction, a form of inducible reporter, as detected with fluorescence intensity signals by Reverse transcription polymerase chain reaction (RT-PCR) and Capillary electrophoresis technology.Data from the assay component ATG_PPRE_CIS was analyzed into 1 assay endpoint. This assay endpoint, ATG_PPRE_CIS, was analyzed with bidirectional fitting relative to DMSO as the negative control and baseline of activity. Using a type of inducible reporter, measures of mRNA for gain or loss-of-signal activity can be used to understand the reporter gene at the transcription factor-level as they relate to the gene PPARA and PPARD and PPARG. Furthermore, this assay endpoint can be referred to as a primary readout, because this assay has produced multiple assay endpoints where this one serves a reporter gene function. To generalize the intended target to other relatable targets, this assay endpoint is annotated to the nuclear receptor intended target family, where the subfamily is non-steroidal.
# Human liver HepG2 cells are transiently transfected with multiple reporter transcription units (MRTUs) in 6-well plates using FuGene 6 reagent (Roche; 3 ml FuGene/1 mg DNA). The MRTU constructs are regulated by a cis-regulating element (promoter). […] A major difference between the CIS and TRANS system is that in CIS activities of endogenous TFs are measured, whereas the TRANS assay evaluates changes in activities of exogenous, chimeric NR-Gal4 proteins. […] At the end of 24 hour incubation, total RNA was isolated using TriZol reagent (Invitrogen). The isolated RNA is then reverse-transcribed using oligo(dT) primer and Mo-MLV reverse transcriptase (Invitrogen) with DNAse I (Ambion) treatment for 30 min. The one-tenth of the produced cDNA was amplified by PCR using Taq DNA polymerase (Invitrogen) and two reporter sequence-specific primers. The PCR products were fluorescently labeled by primer extension with 6-arboxyfluorescein (6-FAM) 5'-labeled reporter sequence-specific primer (2 min at 95 C, 20 s at 68 C and 10 min at 72 C) and these products were digested with 5U of HpaI (New England Biolabs) for 2h at 37 C. The fragments were purified using Qiaquick PCR columns (Qiagen), analyzed on an ABI 3130xL genetic analyzer (Applied Biosystems) with peak positions identified by using a set of X-rhodamine (ROX)-labeled MapMarker1000 molecular weight standards (BioVentures). The raw capillary electrophoresis data was processed using Attagraph software (Attagene).
SMILES,outcome,AC50
CS/C(C)=N/OC(=O)N(C)SN(C)C(=O)O/N=C(\C)SC,inactive,–
Cc1c(F)c(F)c(COC(=O)C2C(/C=C(\Cl)C(F)(F)F)C2(C)C)c(F)c1F (stereo not given),inactive,–
C#CCOS(=O)OC1CCCCC1Oc1ccc(C(C)(C)C)cc1 (stereo not given),inactive,–
COC(=O)C=C(C)OP(=O)(OC)OC,inactive,–
O=C(O)COc1nc(Cl)c(Cl)cc1Cl,–,50 µM (active)
COc1cnc(OC)n2nc(NS(=O)(=O)c3c(OCC(F)F)cccc3C(F)(F)F)nc12,inactive,–
CC(C)Oc1cc(-n2nc(C(C)(C)C)oc2=O)c(Cl)cc1Cl,inactive,–
OC(c1ccc(Cl)cc1)(c1cncnc1)c1ccccc1Cl (stereo not given),inactive,–
COc1ccc(C(c2ccc(OC)cc2)C(Cl)(Cl)Cl)cc1,inactive,–
CCOc1cc(Oc2ccc(C(F)(F)F)cc2Cl)ccc1[N+](=O)[O-],–,13.7 µM (active)
Cc1ccc(-c2c(Cl)nc(C#N)n2S(=O)(=O)N(C)C)cc1,–,11.9 µM (active)
CCCC1COC(Cn2cncn2)(c2ccc(Cl)cc2Cl)O1 (stereo not given),inactive,–
N#Cc1nn(-c2c(Cl)cc(C(F)(F)F)cc2Cl)c(N)c1S(=O)C(F)(F)F (stereo not given),inactive,22.8 µM (active)
CCON=C(CC)C1=C(O)CC(c2c(C)cc(C)cc2C)CC1=O (stereo not given),inactive,–
CNC(=O)ON=CC(C)(C)SC,inactive,–
CC1=C(C(=O)Nc2ccccc2)SCCO1,inactive,–
CCCCNC(=O)OCC#CI,inactive,26.3 µM (active)
CON(C)C(=O)Nc1ccc(Cl)c(Cl)c1,inactive,69.6 µM (active)
COc1nc(NC(C)C)nc(NC(C)C)n1,inactive,–

SMILES,outcome,AC50
CCOC(=O)CC(SP(=S)(OC)OC)C(=O)OCC (stereo not given),–,83.1 µM (active) and 32.5 µM (active)
CCNc1nc(Cl)nc(NC(C)C)n1,inactive,–
COC(=O)C(C)Oc1ccc(Oc2ccc(Cl)cc2Cl)cc1 (stereo not given),–,18.7 µM (active) and 11 µM (active) and 23 µM (active)
N#Cc1cc(Br)c(O)c(Br)c1,–,21.1 µM (active)
CCCN(CCC)c1c([N+](=O)[O-])cc(S(N)(=O)=O)cc1[N+](=O)[O-],inactive,–
O=C(Nc1ccccc1)Nc1ccnc(Cl)c1,–,22.6 µM (active)
Fc1ccc(Oc2ccnc3cc(Cl)cc(Cl)c23)cc1,–,2.17 µM (active)
CCOC(=O)C(Cl)Cc1cc(-n2nc(C)n(C(F)F)c2=O)c(F)cc1Cl (stereo not given),inactive,–
CC1COC(Cn2cncn2)(c2ccc(Oc3ccc(Cl)cc3)cc2Cl)O1 (stereo not given),–,3.17 µM (active)
CC(C)C1(C)N=C(c2nc3ccccc3cc2C(=O)O)NC1=O (stereo not given),inactive,–
CO/C=C(/C(=O)OC)c1ccccc1Oc1cc(Oc2ccccc2C#N)ncn1,inactive,–
N#CC(CCc1ccc(Cl)cc1)(Cn1cncn1)c1ccccc1 (stereo not given),inactive,–
C=CC1(C)OC(=O)N(c2cc(Cl)cc(Cl)c2)C1=O (stereo not given),inactive,–
COC(=O)N(OC)c1ccccc1COc1ccn(-c2ccc(Cl)cc2)n1,–,0.343 µM (active)
CN(C)C(=S)SSC(=S)N(C)C,inactive,–
CCCCC(CC)COC(=O)c1ccccc1C(=O)OCC(CC)CCCC (stereo not given),–,17.5 µM (active)
CCc1nn(C)c(C(=O)NCc2ccc(C(C)(C)C)cc2)c1Cl,–,0.462 µM (active)
COP(N)(=O)SC (stereo not given),inactive,–
